Bioassay records: PubChem, National Center for Advancing Translational Sciences (NCATS)
Only some compounds are listed: those with a hit (about 3.8% of all), similar ones and a draw of the others.
A549 tox = counter-screen for Nrf2 inhibitors: cytotoxicity in A549 cells; A549 ARE-Fluc cells, CellTiter-Fluor viability, 18-24 h; Potency, µM (titrated, usually from 46 µM), for inactives: at the top dose activity change, negative = cytotoxicity, usual class: inhibitors; AID 504648; 390,000 tested, 0.16% active; also: % is scaled to controls: 0 for no effect and ±100 for the full control effect
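A549 ARE-Fluc cells in 5% FBS OPTI-MEM, 5000 cells/well, rested 2 h then exposed to compounds in concentration-response for 18-24 h at 37 °C. Viability by CellTiter-Fluor fluorescence (Ex 405/Em 525) after 30 min; luciferase luminescence (BugLite, 15 min, RT) read afterwards.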
TGFb inhibitor = blocks TGF-b signaling | HepG2 CAGA-GFP TGF-b/SMAD3 reporter, GFP fluorescence, 18 h; TGF-beta stimulated, 500 pg/mL final | Potency, µM (doses to about 46.1 µM), inactives show top-dose activity, negative = inhibition, hits mostly inhibitors | 410,000 tested, 1.2% active; also: % is scaled to controls: 0 for no effect and ±100 for the full control effect; nearly all actives have a fitted effect of over 65% in size
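Smad-responsive CAGA-GFP expression was quantified in HEPG2 cells exposed to compounds and 500 pg/mL final TGF-beta for 18 h at 37 degrees C; unstimulated wells defined full inhibition.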
Nrf2 block = blocks Nrf2 signaling; A549 ARE-Fluc reporter, luciferase luminescence, 18-24 h; Potency, µM (series often up to 46 µM), for inactives: at the highest dose activity change, negative = inhibition, usual class: inhibitors; 360,000 tested, 2.1% active; also: % is scaled to controls: 0 for no effect and ±100 for the full control effect; nearly all actives have a fitted effect of over 60% in size
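Nrf2 function is reported as luminescence of an ARE-controlled luciferase in A549 cells. Compounds were tested at several concentrations, and a CellTiter-Fluor read on the same wells flagged cytotoxicity.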
ATXN viability = reduces viability in counter-screen for ATXN expression inhibitors. 400,000 tested, 0.49% active. Potency, µM (titrated, usually from 56.7 µM), most hits filed as cytotoxic. S2 cells (HEK-293 line with an ATXN2-luciferase reporter) viability, CellTiter-Fluor protease fluorescence, 24 h; also: nearly all actives have a fitted effect of over 40% in size
HepG2 tox-1 = HepG2 cytotoxicity, counter-screen for TGF-b inhibitors. 410,000 tested, 0.76% active. Potency, µM (titrated, usually from 46.1 µM), without a hit: at the top dose activity change, negative = cytotoxicity, most hits filed as cytotoxic. HepG2 CAGA-GFP viability, ATP luminescence, 18 h
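HepG2 CAGA-GFP cells (1000/well, DMEM with 1% FBS) received compound, then TGF-beta at 500 pg/mL final, and were incubated 18 hours at 37 degrees C. Viability was read by CellTiter-Glo luminescence. Media-only wells were set as complete cell-killing and DMSO as no toxicity.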
ATXN2 expr inh = reduces ATXN2 reporter expression in HEK-293 cells; HEK-293 ATXN2-luciferase reporter, luminescence, 24 h; Potency, µM (doses to about 57 µM), inactives show top-dose activity change, negative = inhibition, usual class: inhibitors; 360,000 tested, 0.72% active; also: % is scaled to controls: 0 for no effect and ±100 for the full control effect; nearly all actives have a fitted effect of over 55% in size
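qHTS (up to 57 uM final) was run with 24 h compound exposure of reporter cells at 37 °C. Each well was multiplexed: SteadyGlo luminescence measured ATXN2-luciferase expression after a fluorogenic Gly-Phe-AFC viability readout (25 uM final).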
TGFb CAGA inh = confirmation of TGF-b signaling inhibitors in HepG2 reporter cells. 1,600 tested, 63% active. HepG2 CAGA-GFP TGF-b reporter, GFP fluorescence, 18 h; cells stimulated with TGF-beta, 500 pg/mL. shares compounds with TGFb inhibitor. Potency, µM (highest dose often 46.1 µM), for inactives: at the top dose activity, negative = inhibition, actives largely listed as inhibitors. AID 720534; also: % is scaled to controls: 0 for no effect and ±100 for the full control effect; nearly all actives have a fitted effect of over 65% in size
HepG2 tox-2 = HepG2 cytotoxicity, TGF-b inhibitor counterscreen; 1,600 tested, 27% active; AID 720535; Potency, µM (doses to about 46.1 µM), without a hit: at the highest dose activity, negative = cytotoxicity, actives largely listed as inhibitors; HepG2 CAGA-GFP viability, ATP luminescence, 18 h; cells stimulated with TGF-beta, 500 pg/mL; shares compounds with TGFb inhibitor; also: % is scaled to controls: 0 for no effect and ±100 for the full control effect; nearly all actives have a fitted effect of over 70% in size
TGFb CCL64 inh = blocks TGF-b signaling in CCL64 reporter cells; CCL64 CAGA-GFP reporter, TGF-b stimulated, GFP fluorescence, 18 h; 1,600 tested, 41% active; shares compounds with TGFb inhibitor; Potency, µM (top dose mostly 46.1 µM), inactives show at the top dose activity, negative = inhibition, most hits filed as inhibitors; also: nearly all actives have a fitted effect of over 65% in size
TGFb COP inh = TGF-b inhibition validated with COP promoter; HepG2 COP-GFP TGF-b reporter, GFP fluorescence, 18 h; cells stimulated by added recombinant TGF-beta; 1,600 tested, 3% active; Potency, µM (titrated, usually from 46.1 µM), inactives show at the top dose activity, negative = inhibition, hits mostly inhibitors; shares compounds with TGFb inhibitor; also: nearly all actives have a fitted effect of over 70% in size
Starred values were filed as active, the others as inactive; i = inactive; ? = inconclusive; . = no result shown. Calls follow the shape of the dose curve; as a rule, active = well fitted curve in the direction sought with a large enough effect; inconclusive = small, poorly fitted or top-dose-only effect, or another doubt; inactive = no such curve, though single readings can be large; an effect the other way counts as inactive or inconclusive. Potency is read from the fitted curve at half-maximal effect.

SMILES	A549 tox	TGFb inhibitor	Nrf2 block	ATXN viability	HepG2 tox-1	ATXN2 expr inh	TGFb CAGA inh	HepG2 tox-2	TGFb CCL64 inh	TGFb COP inh
CCCC(=O)NC(=S)Nc1cccc(Cl)c1N1CCCCC1	?	7.9µM*	.	?	-87%	?	15µM*	?	?	51%
O=C(Oc1ccc(Cl)c2cccnc12)c1cccnc1	0%	10µM*	-2%	.	-63%	0%	-13%	0%	?	2%
O=C(Nc1ccc(F)c(Cl)c1)Nc1c[nH]c(=O)[nH]c1=O	3%	0%	5%	i	2%	-1%	.	.	.	.
[N-]=[N+]=CC(=O)C(c1ccccc1)(c1ccccc1)c1ccccc1	1%	-18%	11%	i	-31%	-3%	.	.	.	.
CCCN(CCC)CC(O)CN1C(=O)N(CN2C(=O)N(CC(O)CN(CCC)CCC)C(=O)C2(C)C)C(C)(C)C1=O (centres undefined)	-9%	14%	?	?	-3%	-36%	.	.	.	.
O=C(Oc1ccc(Cl)c2cccnc12)C12CC3CC(CC(C3)C1)C2	8%	?	5%	i	-6%	-14%	.	.	.	.
O=C(Cc1ccccn1)c1ccc(Cl)cc1	2%	?	?	i	-16%	13%	.	.	.	.
O=[N+]([O-])c1ccc(N2CCN(Cc3ccccc3)CC2)c2c1no[n+]2[O-]	.	3.2µM*	.	3.5µM*	3.5µM*	.	?	4.1µM*	5.2µM*	?
O=C1C(Cl)=C(Nc2ccccc2)C(=O)c2ccccc21	-13%	4.5µM*	-12%	28µM*	6.3µM*	?	3.3µM*	6.5µM*	?	1%
OCn1ncn(-c2ccccc2)c1=S	-6%	?	25%	?	5%	-2%	.	.	.	.
c1ccc(Nc2nc(-c3ccncc3)nc3ccccc23)cc1	?	8%	-21%	i	-2%	-25%	-26%	-28%	-20%	2%
COc1cc(NC(=O)NCCn2nnc3cc(S(=O)(=O)N(C)C)ccc32)cc(OC)c1	1%	-2%	.	i	-2%	2%	.	.	.	.
C[C@H](CO)N1C[C@H](C)[C@@H](CN(C)S(=O)(=O)c2ccccc2)Oc2c(NC(=O)Nc3ccc(C(F)(F)F)cc3)cccc2C1=O	-9%	10µM*	?	?	-29%	?	21µM*	?	?	12%
CN(CCOc1ccccc1)C(=O)C1CCN(C(=O)c2ccc(F)cc2)CC1	0%	?	11%	i	0%	-5%	-16%	10%	-4%	12%
CNc1nc(NCc2ccc(C)cc2C)c2sccc2n1	.	11µM*	.	?	-7%	?	16µM*	?	?	68%
